# Results from PubChem BioAssay (EPA / NIEHS).
# Results filed as inconclusive are left out. Active and inactive are the calls of the source. Rule for the calls: active = hit-call score of the fitted dose curve at least 0.9, where 1 is the maximum; inconclusive = response in the unintended direction; inactive = score below 0.9.
# Target: Retinoic acid receptor RXR-alpha (Homo sapiens) (UniProt P19793)
# Experiment: TOX21_TR_RXR_BLA_Antagonist_Followup_ratio: Tox21 Thyroid Hormone Receptor beta Retinoid X Receptor alpha (RXRa) Antagonism Beta-lactamase (BLA) Follow-Up Assay, Ratio (AID 2283972)
# In short: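 Beta-lactamase reporter readout as cleaved/uncleaved substrate ratio (460:530 nm) after 2 h substrate loading at room temperature. GAL4-RXRa bla HEK293T cells were exposed 16 h at 37C to 11-point compound series; loss of signal scored against DMSO baseline.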
# Sequence of Retinoic acid receptor RXR-alpha (Homo sapiens) (P19793 whole entry, looked up): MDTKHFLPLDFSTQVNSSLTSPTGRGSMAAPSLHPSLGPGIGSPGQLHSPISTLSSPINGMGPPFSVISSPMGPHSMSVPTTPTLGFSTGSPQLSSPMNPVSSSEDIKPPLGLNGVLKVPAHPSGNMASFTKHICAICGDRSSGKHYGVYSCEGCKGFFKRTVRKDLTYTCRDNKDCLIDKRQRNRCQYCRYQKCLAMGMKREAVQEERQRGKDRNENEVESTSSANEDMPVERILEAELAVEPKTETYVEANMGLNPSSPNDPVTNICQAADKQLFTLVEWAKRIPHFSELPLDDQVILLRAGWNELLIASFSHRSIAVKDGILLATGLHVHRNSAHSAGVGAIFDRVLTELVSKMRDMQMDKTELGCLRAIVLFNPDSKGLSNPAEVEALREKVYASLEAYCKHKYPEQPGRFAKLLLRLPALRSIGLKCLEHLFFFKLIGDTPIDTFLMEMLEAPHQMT
structure (smiles),measurement,value
C#C[C@]1(O)CC[C@H]2[C@@H]3CCC4=CC(=O)CC[C@@H]4[C@H]3CC[C@@]21C,outcome,inactive
